# According to PubChem BioAssay (NCATS):
# Inconclusive results are not listed. A number with no mark means an inactive call. The source made the active and inactive calls. The call rests on the fitted dose curve.
# Assay: Primary qHTS for inhibitors of SARS-S pseudo-typed particle cell entry (AID 1479145); further: nearly all actives have a fitted effect of over 45% in size
# Settings: SARS-S pseudotyped particle cell entry, luciferase reporter; series mostly up to 57.1 µM; activity change, negative = inhibition: at the top concentration
# On the % scale 0 is the no-effect control and ±100 the full control effect.
SMILES,"activity change, negative = inhibition [%]",outcome
CO[C@@H]1[C@@H](OC(N)=O)[C@@H](O)[C@H](Oc2ccc3c(O)c(NC(=O)c4ccc(O)c(CC=C(C)C)c4)c(=O)oc3c2C)OC1(C)C,-21.4,
NC(N)=NC(=O)Cc1c(Cl)cccc1Cl,-14.4,
CCOc1cc(OCC)c(C(=O)CCC(=O)O)cc1OCC,0.984,
COc1ccc(C(=O)c2ccccc2)c(O)c1,-31.8,
C[C@]12CC[C@H]3[C@@H](CCC4=CC(=O)CC[C@@H]43)[C@@H]1CC[C@@H]2OC(=O)CCc1ccco1,-8.87,
Cn1c(=O)c2[nH]c(Br)nc2n(C)c1=O,-26,
C[C@H](NC(CCc1ccccc1)C(=O)O)C(=O)N1CCC[C@H]1C(=O)O (stereo partly specified),-29.1,
CC1(C)O[C@@H]2C[C@H]3[C@@H]4CCC5=CC(=O)C=C[C@]5(C)[C@@]4(F)[C@@H](O)C[C@]3(C)[C@]2(C(=O)CO)O1,,inactive
COc1c2occc2cc2ccc(=O)oc12,,inactive
CC(CC(C#N)(c1ccccc1)C(C)C)N(C)C (stereo unspecified),-30,
NCC(=O)CCC(=O)O,-16.8,
CCCCCCCCCCCCSCCOCCO,,inactive
c1ccc(-c2nc[nH]c2-c2ccccc2)cc1,-14.6,
O=C(O)c1ccccc1S,,inactive
O=P(O)(O)C(O)(Cn1ccnc1)P(=O)(O)O,-28.9,
CC(O)(P(=O)(O)O)P(=O)(O)O,,inactive
Cc1cc(C)c(NC(=O)CN(CC(=O)O)CC(=O)O)c(C)c1Br,-10,
Cc1ccc(C(C)C)c(O)c1,-38.2,
Nc1ncnc2nc[nH]c12,-3.62,

SMILES,"activity change, negative = inhibition [%]",outcome
S=P(N1CC1)(N1CC1)N1CC1,,inactive [at 0.573 µM]
O=c1[nH]c(=O)n([C@H]2CCCO2)cc1F,-18.9,
C=CCc1ccc(O)c(OC)c1,,inactive
CC(C(=O)O)c1ccc2c(c1)CC(=O)c1ccccc1S2 (stereo unspecified),-10.1,
COC(=O)c1cccnc1,,inactive
Cc1cc(NS(=O)(=O)c2ccc(N)cc2)nc(C)n1,-4.45,
CC1CC(OC(=O)c2ccccc2O)CC(C)(C)C1 (stereo unspecified),,inactive
C[C@](O)(CS(=O)(=O)c1ccc(F)cc1)C(=O)Nc1ccc(C#N)c(C(F)(F)F)c1,,inactive
Clc1ccc2nsnc2c1NC1=NCCN1,-18.3,
O=C(CCOCCOCCOCCOCCC(=O)Nc1c(I)cc(I)c(C(=O)O)c1I)Nc1c(I)cc(I)c(C(=O)O)c1I,,inactive
Cc1ccc(C(=O)c2ccc(CC(=O)O)n2C)cc1,4.64,
O=c1oc2ccccc2c(O)c1Cc1c(O)c2ccccc2oc1=O,-2.6,
CN1C(CSCC(F)(F)F)Nc2cc(Cl)c(S(N)(=O)=O)cc2S1(=O)=O (stereo unspecified),,inactive
CC(C)c1ccc2oc3nc(N)c(C(=O)O)cc3c(=O)c2c1,,inactive
NCCCCCC(=O)O,1.01,
O=C(O)CCCC[C@@H]1SC[C@@H]2NC(=O)N[C@@H]21,,inactive
CC(=O)OCC1=C(C(=O)O)N2C(=O)[C@@H](NC(=O)Cc3cccs3)[C@H]2SC1,-83.6,
COc1ccc(NS(=O)(=O)c2ccc(N)cc2)nn1,-31.2,
CCO[C@H](Cc1ccc(OCCc2ccc(OS(C)(=O)=O)cc2)cc1)C(=O)O,-17.7,

# Assay: Primary qHTS for Huh7 cytotoxicity: counterscreen for inhibitors of MERS-S pseudotyped particle cell entry (AID 1479147); further: potency means the concentration at half of the fitted maximal effect
# Settings: cell viability read-out; series mostly up to 57.1 µM; activity change, negative = cytotoxicity: at the top concentration
SMILES,outcome,"activity change, negative = cytotoxicity",Potency
CO[C@@H]1[C@@H](OC(N)=O)[C@@H](O)[C@H](Oc2ccc3c(O)c(NC(=O)c4ccc(O)c(CC=C(C)C)c4)c(=O)oc3c2C)OC1(C)C,inactive,,
NC(N)=NC(=O)Cc1c(Cl)cccc1Cl,,-2.84%,
CCOc1cc(OCC)c(C(=O)CCC(=O)O)cc1OCC,,-6.98%,
COc1ccc(C(=O)c2ccccc2)c(O)c1,inactive,,
C[C@]12CC[C@H]3[C@@H](CCC4=CC(=O)CC[C@@H]43)[C@@H]1CC[C@@H]2OC(=O)CCc1ccco1,inactive,,
Cn1c(=O)c2[nH]c(Br)nc2n(C)c1=O,inactive,,
C[C@H](NC(CCc1ccccc1)C(=O)O)C(=O)N1CCC[C@H]1C(=O)O (stereo partly specified),,0.687%,
CC1(C)O[C@@H]2C[C@H]3[C@@H]4CCC5=CC(=O)C=C[C@]5(C)[C@@]4(F)[C@@H](O)C[C@]3(C)[C@]2(C(=O)CO)O1,,-14.3%,
COc1c2occc2cc2ccc(=O)oc12,inactive,,
CC(CC(C#N)(c1ccccc1)C(C)C)N(C)C (stereo unspecified),inactive,,
NCC(=O)CCC(=O)O,,-3.55%,
CCCCCCCCCCCCSCCOCCO,inactive,,
c1ccc(-c2nc[nH]c2-c2ccccc2)cc1,,-12.6%,
O=C(O)c1ccccc1S,inactive,,
O=P(O)(O)C(O)(Cn1ccnc1)P(=O)(O)O,inactive,,
CC(O)(P(=O)(O)O)P(=O)(O)O,,-2.91%,
Cc1cc(C)c(NC(=O)CN(CC(=O)O)CC(=O)O)c(C)c1Br,,1.42%,
Cc1ccc(C(C)C)c(O)c1,,2.65%,
Nc1ncnc2nc[nH]c12,,3.35%,

SMILES,outcome,"activity change, negative = cytotoxicity",Potency
S=P(N1CC1)(N1CC1)N1CC1,,-8.32% [at 0.573 µM],
O=c1[nH]c(=O)n([C@H]2CCCO2)cc1F,,0.904%,
C=CCc1ccc(O)c(OC)c1,inactive,,
CC(C(=O)O)c1ccc2c(c1)CC(=O)c1ccccc1S2 (stereo unspecified),,1.41%,
COC(=O)c1cccnc1,inactive,,
Cc1cc(NS(=O)(=O)c2ccc(N)cc2)nc(C)n1,,-6.29%,
CC1CC(OC(=O)c2ccccc2O)CC(C)(C)C1 (stereo unspecified),inactive,,
C[C@](O)(CS(=O)(=O)c1ccc(F)cc1)C(=O)Nc1ccc(C#N)c(C(F)(F)F)c1,inactive,,
Clc1ccc2nsnc2c1NC1=NCCN1,inactive,,
O=C(CCOCCOCCOCCOCCC(=O)Nc1c(I)cc(I)c(C(=O)O)c1I)Nc1c(I)cc(I)c(C(=O)O)c1I,,-8.59%,
Cc1ccc(C(=O)c2ccc(CC(=O)O)n2C)cc1,inactive,,
O=c1oc2ccccc2c(O)c1Cc1c(O)c2ccccc2oc1=O,inactive,,
CN1C(CSCC(F)(F)F)Nc2cc(Cl)c(S(N)(=O)=O)cc2S1(=O)=O (stereo unspecified),inactive,,
CC(C)c1ccc2oc3nc(N)c(C(=O)O)cc3c(=O)c2c1,,,10 µM (active)
NCCCCCC(=O)O,inactive,,
O=C(O)CCCC[C@@H]1SC[C@@H]2NC(=O)N[C@@H]21,inactive,,
CC(=O)OCC1=C(C(=O)O)N2C(=O)[C@@H](NC(=O)Cc3cccs3)[C@H]2SC1,,-10.6%,
COc1ccc(NS(=O)(=O)c2ccc(N)cc2)nn1,inactive,,
CCO[C@H](Cc1ccc(OCCc2ccc(OS(C)(=O)=O)cc2)cc1)C(=O)O,,0.0548%,
